In PubChem BioAssay (EPA / NIEHS):
Several values for one entry are separate records, joined by “and”; a condition that tells them apart may be missing. Identical values can stand only once. Activity calls are given as the source filed them. Rule for the calls: active = hit-call score of the fitted dose curve at least 0.9, where 1 is the maximum; inactive = score below 0.9.

read-out: Tumor necrosis factor (Homo sapiens) (UniProt P01375); test: BSK_LPS_TNFa: BioMAP Diversity Plus: LPS Assay for Tumour Necrosis Factor alpha (TNFa) Biomarker Activity (AID 2283085); details: primary human HUVEC with PBMC; actives raise or lower the signal
Experimental: BSK_LPS is a cell-based, multiplexed-readout assay that uses umbilical vein endothelium and peripheral blood mononuclear cells, a human vascular primary cell co-culture, with measurements taken at 24 hours after chemical dosing in a 96-well plate.BSK_LPS_TNFa is an assay component measured in the BSK_LPS assay. It measures TNF-a antibody related to regulation of gene expression using ELISA technology.Data from the assay component BSK_LPS_TNFa was analyzed into 1 assay endpoint. This assay endpoint, BSK_LPS_TNFa, was analyzed with bidirectional fitting relative to DMSO as the negative control and baseline of activity. Using a type of binding reporter, gain or loss-of-signal activity can be used to understand changes in the signaling as they relate to the gene TNF. Furthermore, this assay endpoint can be referred to as a primary readout, because this assay has produced multiple assay endpoints where this one serves a signaling function. To generalize the intended target to other relatable targets, this assay endpoint is annotated to the cytokine intended target family, where the subfamily is inflammatory factor.
The levels of cell surface (or secreted, indicated by the prefix "s") biomarker endpoints were measured by ELISA. Overt cytotoxicity to cells in confluent adherent cultures (all systems other than the BT system) was assessed by measuring total protein levels using sulforhodamine B (SRB) staining in parallel cultures at the time of biomarker measurements, indicated as SRB endpoints. For proliferation assays for adherent cell types, individual cell types are cultured at sub-confluence and relative cell numbers quantified by SRB staining at time points optimized for each system (48 h: 3C and CASM3C systems; 72 h: BT and HDF3CGF systems; 96 h: SAg system). SRB was performed by staining cells with 0.1% SRB after fixation with 10% TCA and reading wells at 560 nm.Viability and proliferation of PBMC (T cells) was quantified by Alamar Blue reduction for the SAg and BT systems. For PBMC viability (referred to as PBMC Cytotoxicity within the assay endpoint names), cells were plated (75,000/well in a 96-well plate) and then chemical samples added for 1 h before addition of activators, SEB and TSST-1 (20 ng/mL final concentration each). Cells were incubated for 90 h. Then, Alamar Blue (20 uL/well) (Invitrogen, Cat DAL1100) was added for 6 h, and the plates were read with a fluorescence microplate reader at 546/580 nm (excitation/emission). For PBMC proliferation, cells were plated and activated as above but incubated for only 16 h prior to addition of Alamar Blue. Plates were read after 6 h.

Tumor necrosis factor (Homo sapiens), sequence (P01375 whole entry, looked up): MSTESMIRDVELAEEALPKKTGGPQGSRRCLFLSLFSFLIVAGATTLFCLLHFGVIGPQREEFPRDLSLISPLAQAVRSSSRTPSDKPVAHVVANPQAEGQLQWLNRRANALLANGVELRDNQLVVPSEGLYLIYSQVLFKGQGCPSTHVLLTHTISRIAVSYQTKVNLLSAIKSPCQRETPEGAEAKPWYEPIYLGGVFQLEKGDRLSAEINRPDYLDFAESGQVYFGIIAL

For `CCOP(=S)(OCC)SCSP(=S)(OCC)OCC`, which outcome is on record?
Its outcome is “inactive”.

With `COP(=S)(OC)Oc1ccc(Sc2ccc(OP(=S)(OC)OC)cc2)cc1` as the compound, how does the outcome read?
Its outcome is “inactive”.

With `COC[C@H](C)N(C(=O)CCl)c1c(C)csc1C` as the compound, how does the outcome read?
The outcome was “inactive”.

`C=C(C)C(=O)[O][Sn]([CH2]CCC)([CH2]CCC)[CH2]CCC` was tested. Which AC50 did it give?
The AC50 was 0.34 µM (active).

How did the outcome turn out when `Oc1ccc(-c2ccccc2)cc1` was run?
Its outcome is “inactive”.

Which outcome does the source give for `CCOP(=S)(OCC)SCCS(=O)(=O)CC` here?
The outcome was “inactive”.

`COc1cc(-c2ccc(N)c(OC)c2)ccc1N` was tested. Which outcome did it give?
Its outcome is “inactive”.

`CC12CC1(C)C(=O)N(c1cc(Cl)cc(Cl)c1)C2=O` (stereo not given) was tested. Which outcome did it give?
The outcome was “inactive”.

Which outcome does the source give for `CN(C)N=O` here?
Its outcome is “inactive”.

With `CCOP(=S)(OCC)Oc1ccc(S(C)=O)cc1` (stereo not given) as the compound, how does the outcome read?
Its outcome is “inactive”.

Which AC50 does the source give for `CC(C)(c1ccccc1)c1ccc(O)c(C(C)(C)c2ccccc2)c1` here?
The AC50 was 12.3 µM (active).

With `C(=NC1CCCCC1)=NC1CCCCC1` as the compound, how does the AC50 read?
Its AC50 is 35.1 µM (active).

`O=S(=O)(c1ccc(Cl)cc1)c1ccc(Cl)cc1` was tested. Which outcome did it give?
The outcome was “inactive”.

With `O=C(O)C(Cl)(Cl)Cl` as the compound, how does the outcome read?
The outcome was “inactive”.

`Nc1ccc(-c2ccc(N)c(Cl)c2)cc1Cl` was tested. Which outcome did it give?
The outcome was “inactive”.

For `CC(C)CCCCCCOC(=O)c1ccccc1C(=O)OCCCCCCC(C)C`, which outcome is on record?
Its outcome is “inactive”.

`NC(=O)O` was tested. Which outcome did it give?
The outcome was “inactive”.

How did the outcome turn out when `OCc1ccco1` was run?
The outcome was “inactive”.

`CCCCCCCCC(=O)NCc1ccc(O)c(OC)c1` was tested. Which outcome did it give?
The outcome was “inactive”.

Which AC50 does the source give for `C[C@@H]1C[C@@H]([C@H](O)CC2CC(=O)NC(=O)C2)C(=O)[C@@H](C)C1` here?
The AC50 was 7.89 µM (active).

With `O=C(Nc1ccc2[nH]ccc2c1)c1cc2cc(F)ccc2n1Cc1cccc(F)c1` as the compound, how does the AC50 read?
Its AC50 is 26.5 µM (active).

With `ClC1=C(Cl)[C@]2(Cl)[C@H]3[C@H]([C@H]4C=C[C@H]3C4)[C@@]1(Cl)C2(Cl)Cl` as the compound, how does the AC50 read?
The AC50 was 0.296 µM (active).

How did the AC50 turn out when `ClC(Cl)=C(Cl)C(Cl)=C(Cl)Cl` was run?
The AC50 was 30.9 µM (active).

With `Nc1cccc2ccccc12` as the compound, how does the outcome read?
Its outcome is “inactive”.

With `Cc1ccccc1N` as the compound, how does the outcome read?
Its outcome is “inactive”.

How did the outcome turn out when `BrCCBr` was run?
The outcome was “inactive”.

`CCOP(=S)(OCC)Oc1nc(Cl)c(Cl)cc1Cl` was tested. Which outcome did it give?
Its outcome is “inactive”.

For `CCOC(=O)/C=C(C)/C=C/C[C@@H](C)CCCC(C)C`, which AC50 is on record?
Its AC50 is 33.2 µM (active).

For `O=C(O)C(F)(F)C(F)(F)C(F)(F)C(F)(F)C(F)(F)C(F)(F)C(F)(F)C(F)(F)C(F)(F)C(F)(F)F`, which AC50 is on record?
The AC50 was 31.4 µM (active) and 4.39 µM (active) and 4.42 µM (active).

`CCSC(C)CC1CC(=O)C(C(CC)=NOC/C=C/Cl)=C(O)C1` (stereo not given) was tested. Which outcome did it give?
Its outcome is “inactive”.

How did the AC50 turn out when `O=C1C2(Cl)C3(Cl)C4(Cl)C(Cl)(Cl)C5(Cl)C3(Cl)C1(Cl)C5(Cl)C24Cl` (stereo not given) was run?
Its AC50 is 11.6 µM (active).

Which outcome does the source give for `NC(=S)Nc1ccccc1` here?
The outcome was “inactive”.

With `ClC1(Cl)C2(Cl)C3(Cl)C4(Cl)C(Cl)(Cl)C5(Cl)C3(Cl)C1(Cl)C5(Cl)C24Cl` (stereo not given) as the compound, how does the AC50 read?
Its AC50 is 0.149 µM (active).

For `CCCCCCCCc1ccc(O)cc1`, which AC50 is on record?
Its AC50 is 33.6 µM (active).

For `O=c1[nH]c(=O)[nH]c(=O)[nH]1`, which outcome is on record?
The outcome was “inactive”.

How did the outcome turn out when `C=CC(=O)OCCCCCC(C)C` was run?
The outcome was “inactive”.

For `ClCC(Cl)CCl`, which outcome is on record?
Its outcome is “inactive”.

For `COC(=O)c1sccc1S(=O)(=O)NC(=O)Nc1nc(C)nc(OC)n1`, which outcome is on record?
The outcome was “inactive”.

`CCN1CCC2(CC1)COc1cc3c(cc12)N(C(=O)c1ccc(-c2ccc(-c4nnc(C)o4)cc2C)cc1)CC3` was tested. Which AC50 did it give?
Its AC50 is 14.3 µM (active).

How did the outcome turn out when `COC(=O)Cc1ccccc1` was run?
The outcome was “inactive”.
